In PubChem BioAssay (NCATS):
Records with an inconclusive call do not appear. Activity calls are given as the source filed them. The call rests on the fitted dose curve; in most records, active means well fitted cell-killing curve with a large enough effect; inconclusive means small, poorly fitted or top-dose-only effect, or effect the other way; inactive means no such curve, though single readings can be large or run the other way.

Experiment: Quantitative High-Throughput drug screen in 47 multiple myeloma cell lines against the NCATS MIPE library collection: OPM1_PLB cell viability assay (AID 1918989); further: nearly all actives have a fitted effect of over 40% in size
Details: CellTiter-Glo, 48 h; series mostly up to 45.8 µM
From the text: PI: Beverly A. Mock Ph.D.
Laboratory of Cancer Biology and Genetics,
Center for Cancer Research, National Cancer Institute,
National Institute of Health, Bethesda, Maryland
Drug resistance and disease progression are common in multiple myeloma (MM) patients, underscoring the need for new therapeutic combinations. […] We hypothesized that effective combinations would reduce MYC expression and enhance p16 activity. […] These preclinical data identify potentially useful drug combinations for evaluation in drug-resistant MM and reveal potential mechanisms of combined drug sensitivity.
Described herein is the primary MIPE qHTS used to cherrypick compounds. Validated compounds were then further tested for potential synergistic activiy.
[1] Peat TJ, Gaikwad SM, Dubois W, Gyabaah-Kessie N, Zhang S, Gorjifard S, Phyo Z, Andres M, Hughitt VK, Simpson RM, Miller MA, Girvin AT, Taylor A, Williams D, D'Antonio N, Zhang Y, Rajagopalan A, Flietner E, Wilson K, Zhang X, Shinn P, Klumpp-Thomas C, McKnight C, Itkin Z, Chen L, Kazandijian D, Zhang J, Michalowski AM, Simmons JK, Keats J, Thomas CJ, Mock BA. Drug combinations identified by high-throughput screening promote cell cycle transition and upregulate Smad pathways in myeloma. Cancer Lett. 2023 Aug 1;568:216284. doi: 10.1016/j.canlet.2023.216284. Epub 2023 Jun 24. PMID: 37356470; PMCID: PMC10408729.
SEQUENCE No. (e.g., 1, 2, 3, etc.); […] (e.g., Cells, Incubation, Reagent, etc.); VALUE and DESCRIPTION.
1; Cells; 5 uL; white, solid bottom 1536-well Greiner assay plate.
2; Compounds; 23 nL; Kalypsis pin tool (Wako USA) equipped with a 1536-well pin head to transfer to the assay plates.
3; Incubation; 48 hours; 37C incubation.
4; Reagent;5uL; CellTiter Glo (Promega).
5; Detector; 425V; Luminescence; Viewlux PerkinElmer.
NOTES (numbers refer to Sequence numbers above)
1. The cell-based screening methods employed in this study were like those previously published. Briefly, the corresponding myeloma cell lines were screened in 1,536-well plates with 500 cells, 5-uL per well for inhibition of cell viability (assessed by measuring ATP levels with CellTiterGlo).
2. NCATS MIPE 4.0 library of approved and investigational drugs were added using the Kalypsis pin tool. Wells treated with DMSO only for 100% viability and media only for 0% viability were used as controls.
3. The assay plates were covered and incubated for 48 hours in a 37C, 5% CO2 incubator with controlled humidity.
4. After 48 hours, CellTilter-GloTM luminescent substrate mix (Promega) reagent was added to the assay plate and plates we incubated for 5 min at room temperature.
5. Signal was measured as median relative luminescence units on a ViewLux (PerkinElmer) multiplate reader.
[1] Heske CM, Davis MI, Baumgart JT, Wilson K, Gormally MV, Chen L, Zhang X, Ceribelli M, Duveau DY, Guha R, Ferrer M, Arnaldez FI, Ji J, Tran HL, Zhang Y, Mendoza A, Helman LJ, Thomas CJ. Matrix Screen Identifies Synergistic Combination of PARP Inhibitors and Nicotinamide Phosphoribosyltransferase (NAMPT) Inhibitors in Ewing Sarcoma. Clin Cancer Res. 2017 Dec 1;23(23):7301-7311. doi: 10.1158/1078-0432.CCR-17-1121. Epub 2017 Sep 12. PMID: 28899971; PMCID: PMC6636827.
Potency means the concentration at half of the fitted maximal effect.

Row | Structure (SMILES) | Potency
1 | O=c1[nH]c(=O)n([C@H]2C[C@@H](O)[C@@H](CO)O2)cc1C(F)(F)F | inactive
2 | Cc1nc(NC(=O)N2CCC[C@@H]2C(N)=O)sc1-c1csc(C(C)(C)C)n1 | 14.8 µM (active)
3 | Cc1[nH]c(C=C2C(=O)Nc3ccc(S(=O)(=O)N(C)c4cccc(Cl)c4)cc32)c(C)c1C(=O)N1CCN(C)CC1 | 9.35 µM (active)
4 | Clc1ccc(COC(Cn2ccnc2)c2ccc(Cl)cc2Cl)c(Cl)c1 (stereo not given) | 18.7 µM (active)
5 | COc1ccc2c(c1)c(C1=C(c3c[nH]c4ccccc34)C(=O)NC1=O)cn2CCCN(C)C | 23.5 µM (active)
6 | CN1N=C(N)c2cn([C@@H]3O[C@H](COP(=O)(O)O)[C@@H](O)[C@@H]3O)c3ncnc1c23 | 0.469 µM (active)
7 | Cc1csc(-c2nnc(Nc3ccc(Oc4ncccc4-c4ccnc(N)n4)cc3)c3ccccc23)c1 | 18.7 µM (active)
8 | COc1ccc2ccc(=O)oc2c1CC=C(C)C | inactive
9 | C#CCN(C)CC1=Cc2ccccc2Oc2ccccc21 | inactive
10 | CCC(C)SSc1ncc[nH]1 (stereo not given) | 3.72 µM (active)
11 | COc1cc(F)c(C(C)C)cc1-c1ccc(C(F)(F)F)cc1CN1C(=O)O[C@H](c2cc(C(F)(F)F)cc(C(F)(F)F)c2)[C@@H]1C | inactive
12 | CCNC(=O)c1noc(-c2cc(C(C)C)c(O)cc2O)c1-c1ccc(CN2CCOCC2)cc1 | 0.0833 µM (active)
13 | OC1CCC(Nc2ncc3nc(Nc4c(F)cc(F)cc4F)n([C@@H]4CCOC4)c3n2)CC1 (stereo not given in full) | 20.9 µM (active)
14 | CC(=O)NCCC(=O)N[C@@H](CCC(N)=O)C(=O)N[C@@H](CO)C(=O)N[C@@H](CCC(N)=O)C(=O)N[C@@H](CCC(N)=O)C(=O)N[C@H](C(=O)N[C@@H](Cc1ccccc1)C(=O)N[C@]1(C)CCCCCCC=CCCC[C@@](C)(C(=O)N[C@@H](CCC(N)=O)C(=O)N[C@@H](CC(N)=O)C(N)=O)NC(=O)[C@H](CC(C)C)NC(=O)[C@H](CC(C)C)NC(=O)[C@@H](CCCNC(=N)N)NC(=O)[C@H](Cc2c[nH]c3ccccc23)NC(=O)[C@H](CC(C)C)NC(=O)[C@H](CC(N)=O)NC1=O)[C@H](C)O | 26.4 µM (active)
15 | CN1CCc2c(n(Cc3ccc(C(=O)NO)cc3)c3ccccc23)C1 | 16.6 µM (active)
16 | CNC1CCC(N(Cc2cccc(-c3ccncc3)c2)C(=O)c2sc3ccccc3c2Cl)CC1 (stereo not given) | 8.33 µM (active)
17 | CCOC(=O)N1CCN([N+]([O-])=NOc2cc(ON=[N+]([O-])N3CCN(C(=O)OCC)CC3)c([N+](=O)[O-])cc2[N+](=O)[O-])CC1 | 5.9 µM (active)
18 | CC(C)CNc1ccnc(NCc2csc(-c3ccccc3)n2)n1 | 11.8 µM (active)
19 | CCCCC(C)(C)[C@H](O)C=C[C@H]1[C@H](O)CC(=O)[C@H]1CC=CCCCC(=O)O | 18.7 µM (active)
20 | CN[C@@H]1CN(c2ccc3c(=O)c(C(=O)O)cn(-c4nccs4)c3n2)C[C@@H]1OC | 14.4 µM (active)

Row | Structure (SMILES) | Potency
21 | CCNC(=O)[C@H]1O[C@@H](n2cnc3c(N)nc(NCCc4ccc(CCC(=O)O)cc4)nc32)[C@H](O)[C@H]1O | inactive
22 | O=C(O)c1nc(=O)[nH]c(=O)[nH]1 | inactive
23 | O=C(O)Cc1cccc(OCCCN(Cc2cccc(C(F)(F)F)c2Cl)CC(c2ccccc2)c2ccccc2)c1 | 18.7 µM (active)
24 | Cc1cccc2c1CC[C@H](CN1CCC(c3c(Cl)cccc3Cl)CC1)C[C@@H]2O | 18.7 µM (active)
25 | O=C(Nc1cccc2c(=O)cc(-c3nn[nH]n3)oc12)c1ccc(OCCCCc2ccccc2)cc1 | 18.7 µM (active)
26 | C[C@H]1[C@H](O)O[C@@H]2O[C@@]3(C)CC[C@@H]4[C@H](C)CC[C@@H]1[C@@]24OO3 | 11.8 µM (active)
27 | NC(=O)c1ncn([C@@H]2O[C@H](CO)[C@@H](O)[C@@H]2O)n1 | inactive
28 | CN1C(=O)C(Cc2c[nH]c3ccccc23)NC1=S (stereo not given) | inactive
29 | Fc1ccc(C(c2ccc(F)cc2)N2CCN(CC=Cc3ccccc3)CC2)cc1 | inactive
30 | CCOC(=O)[C@H](CCc1ccccc1)N[C@@H](C)C(=O)N1CCCC1C(=O)O (stereo not given in full) | inactive
31 | O=C(O)C1=NC(C(=O)O)CC(C=CN2c3cc(O)c(OC4OC(CO)C(O)C(O)C4O)cc3CC2C(=O)O)=C1 (stereo not given) | inactive
32 | CNc1nc(-c2ccc3c(N)n[nH]c3c2)cc(N2C[C@@H](C(=O)NC3CCCCC3)CC[C@@H]2C)n1 | 23.5 µM (active)
33 | COc1c(C)c2c(c(O)c1CC=C(C)CCC(=O)OCCN1CCOCC1)C(=O)OC2 | 8.33 µM (active)
34 | CN(C)c1ccc(-c2nc3ncc(Cl)c(N4CCN(CC(=O)Nc5nccs5)CC4)c3[nH]2)cc1 | 1.87 µM (active)
35 | CN1CCN2c3ncccc3Cc3ccccc3C2C1 (stereo not given) | inactive
36 | Cn1cnc(-c2cc3nccc(Oc4ccc(NC(=S)NC(=O)Cc5ccccc5)cc4F)c3s2)c1 | 18.7 µM (active)
37 | CCOc1ccccc1N=Nc1c(C)[nH]n(-c2nc(-c3ccccc3)cs2)c1=O | inactive
38 | CN[C@@H](C)[C@H]1[C@H](O)C[C@@]2(C)[C@@H]3CC[C@H]4C(C)(C)[C@@H](NC)CC[C@@]45C[C@@]35CC[C@]12C | inactive
39 | CC(=O)N1CCN(c2ccc(OCc3nn(C)c(C)c3-c3cccc4c(CCCOc5cc(C)c(Cl)c(C)c5)c(C(=O)O)n(Cc5cccnc5)c34)cc2)CC1 | 7.43 µM (active)
40 | CC(C)C[C@@H](N)[C@H](O)C(=O)N[C@H](C(=O)N[C@H](C(=O)N[C@@H](CC(=O)O)C(=O)O)C(C)C)C(C)C | 4.69 µM (active)
